The supplement of paper PMC11732987, “Enantioselective OTUD7B fragment discovery through chemoproteomics screening and high-throughput optimisation” (Communications Chemistry, 2025)

Tests used:
Experiment in all cases: log2 ratio of Biotin-Ahx-Ub-VS probe labelling (fragment/DMSO); higher = less target engagement (more negative = stronger competition), active = hit call of the paper (q ≤ 0.05, log2 ratio ≤ -1)
Settings in all cases: compound concentration: 200 uM; treatment time: 3 h
USP19 = target: T1, USP19 (UniProt O94966)
T1 sequence (whole entry): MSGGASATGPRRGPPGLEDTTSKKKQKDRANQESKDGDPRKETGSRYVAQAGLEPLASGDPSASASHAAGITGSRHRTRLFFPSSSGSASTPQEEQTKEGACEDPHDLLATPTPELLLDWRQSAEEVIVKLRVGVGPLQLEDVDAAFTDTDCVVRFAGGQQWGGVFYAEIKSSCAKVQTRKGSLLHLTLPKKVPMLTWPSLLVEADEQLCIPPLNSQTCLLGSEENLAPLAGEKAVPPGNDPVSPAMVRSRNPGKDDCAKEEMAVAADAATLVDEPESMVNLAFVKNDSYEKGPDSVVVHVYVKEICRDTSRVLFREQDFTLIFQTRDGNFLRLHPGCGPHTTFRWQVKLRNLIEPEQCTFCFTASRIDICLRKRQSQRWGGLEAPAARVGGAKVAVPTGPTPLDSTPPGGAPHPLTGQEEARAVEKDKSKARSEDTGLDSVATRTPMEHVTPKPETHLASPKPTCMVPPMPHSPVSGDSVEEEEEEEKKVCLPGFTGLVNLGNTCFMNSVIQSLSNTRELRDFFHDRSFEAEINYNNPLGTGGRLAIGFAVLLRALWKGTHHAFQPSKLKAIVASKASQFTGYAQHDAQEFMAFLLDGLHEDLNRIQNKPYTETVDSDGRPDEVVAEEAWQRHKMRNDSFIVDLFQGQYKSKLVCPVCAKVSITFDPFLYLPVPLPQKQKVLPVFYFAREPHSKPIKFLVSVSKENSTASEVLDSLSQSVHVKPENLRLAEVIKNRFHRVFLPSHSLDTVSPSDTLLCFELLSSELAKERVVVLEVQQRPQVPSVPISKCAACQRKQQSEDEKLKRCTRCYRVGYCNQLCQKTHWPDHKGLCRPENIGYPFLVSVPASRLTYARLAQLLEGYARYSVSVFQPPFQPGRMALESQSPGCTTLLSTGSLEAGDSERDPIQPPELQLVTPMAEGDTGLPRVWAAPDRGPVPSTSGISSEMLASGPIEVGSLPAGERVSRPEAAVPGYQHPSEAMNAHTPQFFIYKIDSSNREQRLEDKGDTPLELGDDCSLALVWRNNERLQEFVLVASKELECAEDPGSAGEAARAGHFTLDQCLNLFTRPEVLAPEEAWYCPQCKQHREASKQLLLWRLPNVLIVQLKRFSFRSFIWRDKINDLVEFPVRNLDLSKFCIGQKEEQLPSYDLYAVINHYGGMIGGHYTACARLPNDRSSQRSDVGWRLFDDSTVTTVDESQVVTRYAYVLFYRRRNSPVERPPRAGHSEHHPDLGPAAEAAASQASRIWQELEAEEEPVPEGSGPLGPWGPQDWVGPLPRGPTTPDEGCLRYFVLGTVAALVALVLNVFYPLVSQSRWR
How it was run: (§1)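 Fragment (200 µM) or vehicle was incubated for 3 h with triplicate HEK293T lysate samples of 495 µg, which were then treated with Biotin-Ahx-Ub-VS at 0.5 µM final for 1 h. Labelled DUBs were enriched on NeutrAvidin, digested with LysC and trypsin, and analysed by diaPASEF LC-MS/MS. Values are average log2 fragment/vehicle ratios from an unpaired t-test on global-median-normalised Spectronaut label-free quantities, using proteins with ≥2 unique peptides.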

USP22 = target: T2, USP22 (UniProt Q9UPT9)
T2 sequence (whole entry): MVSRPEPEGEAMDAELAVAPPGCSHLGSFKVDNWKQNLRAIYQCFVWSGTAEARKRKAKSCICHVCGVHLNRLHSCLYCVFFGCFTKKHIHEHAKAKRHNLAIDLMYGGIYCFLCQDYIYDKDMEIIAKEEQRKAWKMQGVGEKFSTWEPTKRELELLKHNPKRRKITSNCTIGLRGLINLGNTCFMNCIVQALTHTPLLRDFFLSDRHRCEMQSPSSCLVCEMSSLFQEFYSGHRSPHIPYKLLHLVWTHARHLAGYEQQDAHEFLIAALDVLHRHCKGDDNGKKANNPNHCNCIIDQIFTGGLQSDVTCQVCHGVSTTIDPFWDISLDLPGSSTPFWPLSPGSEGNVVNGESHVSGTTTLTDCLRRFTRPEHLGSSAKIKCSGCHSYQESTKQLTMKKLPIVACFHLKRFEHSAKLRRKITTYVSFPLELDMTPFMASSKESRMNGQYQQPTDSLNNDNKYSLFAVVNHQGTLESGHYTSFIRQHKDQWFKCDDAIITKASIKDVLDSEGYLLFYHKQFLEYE
How it was run: as §1

USP24 = USP24 (UniProt Q9UPU5)
Sequence of USP24 (Q9UPU5 whole entry): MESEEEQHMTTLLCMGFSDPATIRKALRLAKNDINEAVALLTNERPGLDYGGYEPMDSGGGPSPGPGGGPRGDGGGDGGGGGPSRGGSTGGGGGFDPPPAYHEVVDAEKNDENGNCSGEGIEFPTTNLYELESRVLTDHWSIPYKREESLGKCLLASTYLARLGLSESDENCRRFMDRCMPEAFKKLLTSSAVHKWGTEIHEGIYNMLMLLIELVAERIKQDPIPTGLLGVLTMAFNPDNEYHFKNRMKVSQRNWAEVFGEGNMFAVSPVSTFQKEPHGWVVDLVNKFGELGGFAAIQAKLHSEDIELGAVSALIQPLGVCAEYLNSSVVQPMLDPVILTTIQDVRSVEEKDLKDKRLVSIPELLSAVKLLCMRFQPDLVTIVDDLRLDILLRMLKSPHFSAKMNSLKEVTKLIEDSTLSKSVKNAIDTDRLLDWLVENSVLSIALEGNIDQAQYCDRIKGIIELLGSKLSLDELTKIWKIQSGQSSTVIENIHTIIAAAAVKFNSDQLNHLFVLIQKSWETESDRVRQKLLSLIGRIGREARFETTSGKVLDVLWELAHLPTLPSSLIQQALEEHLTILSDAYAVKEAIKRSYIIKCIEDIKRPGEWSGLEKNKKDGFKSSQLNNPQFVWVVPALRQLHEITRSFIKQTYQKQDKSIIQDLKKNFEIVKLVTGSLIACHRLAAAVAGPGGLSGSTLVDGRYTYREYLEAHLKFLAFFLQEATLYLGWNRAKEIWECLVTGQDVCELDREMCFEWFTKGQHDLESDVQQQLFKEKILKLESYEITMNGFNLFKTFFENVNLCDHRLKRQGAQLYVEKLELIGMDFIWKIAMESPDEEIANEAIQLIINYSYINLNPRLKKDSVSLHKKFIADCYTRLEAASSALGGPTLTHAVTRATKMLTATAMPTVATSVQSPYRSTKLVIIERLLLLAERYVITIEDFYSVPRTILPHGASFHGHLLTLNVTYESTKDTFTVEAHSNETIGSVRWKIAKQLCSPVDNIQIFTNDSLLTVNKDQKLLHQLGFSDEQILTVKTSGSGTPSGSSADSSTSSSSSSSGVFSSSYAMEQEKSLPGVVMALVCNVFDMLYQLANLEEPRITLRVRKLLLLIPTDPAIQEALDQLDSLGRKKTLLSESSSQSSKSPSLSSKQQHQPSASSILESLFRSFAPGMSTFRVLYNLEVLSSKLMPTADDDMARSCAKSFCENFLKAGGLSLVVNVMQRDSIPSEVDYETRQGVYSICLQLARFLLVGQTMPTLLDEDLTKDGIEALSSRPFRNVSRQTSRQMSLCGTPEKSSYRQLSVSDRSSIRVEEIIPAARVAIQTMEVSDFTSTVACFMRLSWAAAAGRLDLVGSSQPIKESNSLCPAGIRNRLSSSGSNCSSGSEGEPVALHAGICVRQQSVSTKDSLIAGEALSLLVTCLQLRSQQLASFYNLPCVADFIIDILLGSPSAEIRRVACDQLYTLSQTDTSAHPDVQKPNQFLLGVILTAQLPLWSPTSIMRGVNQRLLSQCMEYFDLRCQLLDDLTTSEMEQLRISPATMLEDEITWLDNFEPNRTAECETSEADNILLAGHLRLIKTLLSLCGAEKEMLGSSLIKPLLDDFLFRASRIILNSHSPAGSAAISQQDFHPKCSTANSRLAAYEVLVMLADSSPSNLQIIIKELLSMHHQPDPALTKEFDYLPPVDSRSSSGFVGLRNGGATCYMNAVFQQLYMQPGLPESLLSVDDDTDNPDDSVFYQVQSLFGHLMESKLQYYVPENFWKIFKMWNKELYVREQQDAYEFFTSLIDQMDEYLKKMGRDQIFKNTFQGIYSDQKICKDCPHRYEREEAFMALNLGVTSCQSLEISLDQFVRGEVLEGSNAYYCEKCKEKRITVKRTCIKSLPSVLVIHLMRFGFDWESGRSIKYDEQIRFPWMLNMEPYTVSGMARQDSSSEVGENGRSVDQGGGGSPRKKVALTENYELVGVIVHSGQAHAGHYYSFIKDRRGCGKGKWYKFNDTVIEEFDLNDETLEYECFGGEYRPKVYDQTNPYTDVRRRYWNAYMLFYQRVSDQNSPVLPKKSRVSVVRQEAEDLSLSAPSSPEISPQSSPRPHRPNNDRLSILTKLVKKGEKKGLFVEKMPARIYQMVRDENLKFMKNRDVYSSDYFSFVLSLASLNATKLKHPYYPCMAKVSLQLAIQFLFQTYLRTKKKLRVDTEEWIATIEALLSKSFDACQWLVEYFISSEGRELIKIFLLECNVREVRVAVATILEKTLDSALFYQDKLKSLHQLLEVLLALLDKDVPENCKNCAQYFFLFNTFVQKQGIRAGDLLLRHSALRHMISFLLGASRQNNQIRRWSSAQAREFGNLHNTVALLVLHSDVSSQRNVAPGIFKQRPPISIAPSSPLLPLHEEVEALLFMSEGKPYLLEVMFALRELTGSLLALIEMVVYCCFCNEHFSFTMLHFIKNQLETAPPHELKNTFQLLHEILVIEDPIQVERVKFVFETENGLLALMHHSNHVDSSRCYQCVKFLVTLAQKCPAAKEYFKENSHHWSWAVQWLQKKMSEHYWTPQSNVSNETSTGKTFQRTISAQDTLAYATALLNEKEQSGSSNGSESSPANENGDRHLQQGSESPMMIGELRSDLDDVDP
How it was run: as §1

USP25 = target: T3, USP25 (UniProt Q9UHP3)
T3 sequence (whole entry): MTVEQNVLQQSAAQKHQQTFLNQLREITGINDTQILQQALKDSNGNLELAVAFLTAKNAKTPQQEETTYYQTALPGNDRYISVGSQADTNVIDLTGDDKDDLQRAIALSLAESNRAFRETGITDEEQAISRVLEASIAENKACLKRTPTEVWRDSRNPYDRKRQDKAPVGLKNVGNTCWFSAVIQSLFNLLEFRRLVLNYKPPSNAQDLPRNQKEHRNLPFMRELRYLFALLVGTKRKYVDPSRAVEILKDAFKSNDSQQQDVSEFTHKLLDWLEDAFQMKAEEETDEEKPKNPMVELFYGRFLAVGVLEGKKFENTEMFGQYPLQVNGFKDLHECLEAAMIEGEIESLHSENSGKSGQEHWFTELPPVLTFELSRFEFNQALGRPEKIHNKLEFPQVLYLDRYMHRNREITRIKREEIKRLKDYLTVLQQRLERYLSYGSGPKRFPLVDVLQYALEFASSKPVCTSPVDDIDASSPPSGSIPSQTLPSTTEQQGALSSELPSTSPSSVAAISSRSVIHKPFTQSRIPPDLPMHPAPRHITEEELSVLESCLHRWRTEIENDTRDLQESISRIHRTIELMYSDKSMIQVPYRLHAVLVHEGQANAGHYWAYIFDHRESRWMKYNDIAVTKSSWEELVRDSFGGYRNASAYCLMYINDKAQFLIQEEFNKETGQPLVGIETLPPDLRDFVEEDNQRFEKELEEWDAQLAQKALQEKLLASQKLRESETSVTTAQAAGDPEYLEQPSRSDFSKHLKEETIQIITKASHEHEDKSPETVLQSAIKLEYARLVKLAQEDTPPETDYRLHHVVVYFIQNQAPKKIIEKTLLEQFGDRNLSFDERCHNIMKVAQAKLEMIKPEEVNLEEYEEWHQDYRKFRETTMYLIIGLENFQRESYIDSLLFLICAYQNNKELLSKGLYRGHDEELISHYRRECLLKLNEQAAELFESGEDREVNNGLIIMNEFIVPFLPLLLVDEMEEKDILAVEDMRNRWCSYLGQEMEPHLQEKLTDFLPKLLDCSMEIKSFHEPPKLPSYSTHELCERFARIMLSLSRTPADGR
How it was run: as §1

USP28 = target: T4, USP28 (UniProt Q96RU2)
T4 sequence (whole entry): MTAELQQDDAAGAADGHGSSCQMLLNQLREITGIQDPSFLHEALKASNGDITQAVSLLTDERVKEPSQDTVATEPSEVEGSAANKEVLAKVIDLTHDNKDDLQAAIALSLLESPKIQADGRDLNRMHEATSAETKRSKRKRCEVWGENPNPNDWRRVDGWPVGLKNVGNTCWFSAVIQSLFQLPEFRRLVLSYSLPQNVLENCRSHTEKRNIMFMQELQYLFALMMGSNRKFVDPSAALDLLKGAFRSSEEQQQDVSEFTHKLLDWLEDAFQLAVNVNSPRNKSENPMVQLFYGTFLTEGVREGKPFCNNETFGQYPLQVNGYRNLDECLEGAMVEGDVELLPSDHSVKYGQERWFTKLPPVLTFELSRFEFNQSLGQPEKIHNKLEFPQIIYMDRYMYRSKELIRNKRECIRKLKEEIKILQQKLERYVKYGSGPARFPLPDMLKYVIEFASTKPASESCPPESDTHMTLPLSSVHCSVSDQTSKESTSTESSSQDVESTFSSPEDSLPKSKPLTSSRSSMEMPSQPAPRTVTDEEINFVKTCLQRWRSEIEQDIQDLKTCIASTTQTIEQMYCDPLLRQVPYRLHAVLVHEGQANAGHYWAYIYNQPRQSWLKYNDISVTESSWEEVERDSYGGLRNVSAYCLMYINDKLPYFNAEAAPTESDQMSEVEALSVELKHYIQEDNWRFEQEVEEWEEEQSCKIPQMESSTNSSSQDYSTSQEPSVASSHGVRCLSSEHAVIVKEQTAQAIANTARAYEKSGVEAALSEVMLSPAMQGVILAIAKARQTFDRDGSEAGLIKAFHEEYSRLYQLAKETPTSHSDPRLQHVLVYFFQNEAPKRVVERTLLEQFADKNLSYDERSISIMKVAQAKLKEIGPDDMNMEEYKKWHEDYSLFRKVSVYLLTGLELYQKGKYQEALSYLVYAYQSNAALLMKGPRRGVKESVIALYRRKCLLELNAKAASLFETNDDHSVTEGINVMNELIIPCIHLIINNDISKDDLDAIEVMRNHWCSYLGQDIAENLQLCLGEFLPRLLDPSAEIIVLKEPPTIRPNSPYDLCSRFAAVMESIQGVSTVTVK
How it was run: as §1

Measured: log2 ratio of Biotin-Ahx-Ub-VS probe labelling

O=C(CCl)N1CCN(C(=O)Nc2ccccc2)CC1
inactive: USP19 -0.276 | USP22 0.14 | USP24 0.00221 | USP25 -0.151 | USP28 -0.246
